SW480 rerep = DNA re-replication induction in SW480 cells. SW480 DNA re-replication, Hoechst DNA content imaging, 48 h. Potency, µM (highest dose often 46.1 µM), for the others: top-dose re-replication activation, most hits filed as activators. 340,000 compounds, 1.8% hits. AID 624297; also: potency is read from the fitted curve at half-maximal effect; % of control where 0% means no effect; nearly all actives have a fitted effect of over 55% in size
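SW480 cells exposed to compounds for 48 hr at 37 C, 5% CO2, then Hoechst-stained 40 min. Nuclear DNA content imaged by fluorescence scanning (405 nm excitation, 500-530 nm emission); re-replication scored as increased high-intensity nuclei.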
MCF10A rerep = inducers of DNA re-replication in MCF 10A breast cells. MCF 10A DNA re-replication, Hoechst nuclear intensity, 48 h. Potency, µM (highest dose often 46.1 µM), without a hit: at the highest dose activity, positive = re-replication, actives largely listed as activators. 350,000 compounds, 2.9% hits. AID 624296; also: potency is read from the fitted curve at half-maximal effect; % of control where 0% means no effect; nearly all actives have a fitted effect of over 50% in size
KCNH2 3.1 inh = blocks the human KCNH2 3.1 channel isoform; U2OS KCNH2 3.1, thallium flux FluxOr; hits give low values; activity change, % (tested at about 1.8 µM); 340,000 compounds, 0.95% hits;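 active = maximum activity change below -70%; inconclusive = maximum activity change from -70% to -50%; inactive = maximum activity change above -50%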;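 also: thallium influx rate constant from kinetic fluorescence after stimulation buffer; % is scaled to controls: 0 for no effect and ±100 for the full control effect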
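Steps: virus added to U2OS suspension (4 h, RT, dark); medium with 10% FBS added, cells plated, 37 C overnight; FluxOr/Red40 loading buffer 45 min RT; stimulation buffer, 2 min kinetic read; rate constant normalized.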
KB-3-1 tox = kills parental KB-3-1 adenocarcinoma cells; KB-3-1 viability, CellTiter-Glo ATP luminescence, 72 h; Potency, µM (series often up to 46.1 µM), usual class: cytotoxic; 400,000 compounds, 1.4% hits; also: potency is read from the fitted curve at half-maximal effect; % is scaled to controls: 0 for no effect and ±100 for the full control effect; nearly all actives have a fitted effect of over 60% in size
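Multi-concentration cytotoxicity screen in KB-3-1 cells grown in DMEM lacking phenol red with 10% FBS. After 72 h at 37 °C with compound, ATP-dependent luminescence was recorded.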
KCNH2 WT inh = KCNH2 (human, wildtype) channel inhibition. Q12809. U2OS, BacMam KCNH2, thallium flux FluxOr; hits give low values. activity change, % at 1.84 µM. 340,000 compounds, 0.37% hits;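 active = maximum activity change below -70%; inconclusive = maximum activity change between -70% and -50%; inactive = maximum activity change above -50%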; also: % is scaled to controls: 0 for no effect and ±100 for the full control effect
Target sequence (Q12809 whole entry, looked up): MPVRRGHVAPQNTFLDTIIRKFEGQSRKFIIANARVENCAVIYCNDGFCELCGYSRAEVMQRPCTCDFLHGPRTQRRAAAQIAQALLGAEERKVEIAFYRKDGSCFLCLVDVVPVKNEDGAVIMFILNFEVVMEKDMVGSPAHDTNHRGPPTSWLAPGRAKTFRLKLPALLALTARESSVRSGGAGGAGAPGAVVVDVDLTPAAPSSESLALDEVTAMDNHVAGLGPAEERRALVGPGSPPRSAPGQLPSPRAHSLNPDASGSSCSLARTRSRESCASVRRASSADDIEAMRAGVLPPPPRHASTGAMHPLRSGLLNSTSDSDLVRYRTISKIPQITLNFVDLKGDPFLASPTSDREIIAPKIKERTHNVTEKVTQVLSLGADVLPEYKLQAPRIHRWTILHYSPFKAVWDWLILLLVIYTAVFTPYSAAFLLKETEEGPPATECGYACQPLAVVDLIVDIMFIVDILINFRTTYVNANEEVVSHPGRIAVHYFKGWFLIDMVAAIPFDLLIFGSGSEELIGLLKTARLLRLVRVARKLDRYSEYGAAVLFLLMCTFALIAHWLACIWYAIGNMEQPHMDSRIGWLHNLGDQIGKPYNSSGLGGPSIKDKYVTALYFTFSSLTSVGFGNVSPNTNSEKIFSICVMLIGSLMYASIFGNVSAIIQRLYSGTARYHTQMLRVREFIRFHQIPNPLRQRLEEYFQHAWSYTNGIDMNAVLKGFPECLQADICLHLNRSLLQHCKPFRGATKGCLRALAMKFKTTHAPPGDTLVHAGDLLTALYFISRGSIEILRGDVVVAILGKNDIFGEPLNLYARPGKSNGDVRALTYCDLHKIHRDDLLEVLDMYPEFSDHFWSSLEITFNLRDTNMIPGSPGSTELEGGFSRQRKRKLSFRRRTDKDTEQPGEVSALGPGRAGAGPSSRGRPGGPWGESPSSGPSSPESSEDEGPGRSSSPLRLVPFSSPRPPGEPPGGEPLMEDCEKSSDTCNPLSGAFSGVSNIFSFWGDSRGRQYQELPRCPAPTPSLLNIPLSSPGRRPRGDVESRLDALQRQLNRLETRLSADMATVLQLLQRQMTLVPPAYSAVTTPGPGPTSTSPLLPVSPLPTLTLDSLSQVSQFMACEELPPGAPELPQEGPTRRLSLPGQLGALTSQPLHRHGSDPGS
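U2OS cells transduced with wild-type KCNH2 virus are loaded with FluxOr dye for 45 min, and thallium flux is measured in kinetic reads before and after stimulation buffer. Rate constants are normalized to DMSO controls.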
KB-V1 cytotox = kills drug-selected multidrug resistant KB-V1 cells; KB-V1 MDR cells viability, CellTiter-Glo, 72 h; Potency, µM (highest dose often 46.1 µM), most hits filed as cytotoxic; 400,000 compounds, 3.4% hits; AID 1347076; also: potency is read from the fitted curve at half-maximal effect; % is scaled to controls: 0 for no effect and ±100 for the full control effect; nearly all actives have a fitted effect of over 60% in size
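Cells of the MDR subline KB-V1 are plated, dosed with compound at multiple concentrations, and incubated 72 h at 37 degrees C; CellTiter-Glo is then added and luminescence read after 10 min.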
* hit, by the source's call; i = inactive; ? = inconclusive; . = not tested or not shown; ! = not confirmed by another sample; [ ] = another dose, or the depositor's remark. A selection: hits, their analogues and other compounds. The true share with any hit is near 7.6%. Unless noted, calls follow the shape of the dose curve; as a rule, active = well fitted curve in the direction sought with a large enough effect; inconclusive = small, poorly fitted or top-dose-only effect, or another doubt; inactive = no such curve, though single readings can be large; an effect the other way counts as inactive or inconclusive.

SMILES	SW480 rerep	MCF10A rerep	KCNH2 3.1 inh	KB-3-1 tox	KCNH2 WT inh	KB-V1 cytotox
CC(C)C[C@H](NC(=O)c1nc[nH]c1C(=O)N[C@@H](CCCCNC(=O)OC(C)(C)C)C(=O)OC(C)(C)C)C(=O)OC(C)(C)C	?	0%	-5	16µM*	-8	?
C[C@@]12CCC(=O)C=C1C=CC1C2CC[C@]2(C)C1CC[C@@]21CCC(=O)O1 (some centres not stated)	0%	14%	.	.	.	.
COc1ccc(C(=O)Nc2ccc(NC(=O)c3ccco3)cc2)cc1	9.2µM*	-14%	13	i	-9	i
COc1ccc(NC(=O)CSC2=Nc3ccccc3C3=NC(CCC(=O)NCc4ccco4)C(=O)N23)cc1 (configuration not stated)	.	.	.	i	.	i
Cc1[nH][nH]c(=O)c1C(c1ccc(-c2ccc(F)cc2)o1)c1c(C)[nH][nH]c1=O	-8%	?	0	i	20	i
CCOc1cc(C(=O)Nc2ccc(-c3nnc4n3CCCCC4)cc2)cc(OCC)c1OCC	.	.	.	i	.	i
C#CCOCCOCCOCCNc1nc(N2CCOCC2)nc(N2CCN(C(=O)CCCCCCCCCCNC(=O)[C@@H]([C@H](C)CC)n3cc(CCCCCN)nn3)CC2)n1	?	12µM*	-4	i	-17	i
O=C(O)C1CCCC1	.	.	.	?	.	i
Cc1ccc(Cn2c(SCc3ccc(C(=O)NC4CCCC4)cc3)nc3ccncc32)cc1	.	.	.	23µM*	.	i
COc1ccc(Cl)cc1S(=O)(=O)N(C)CC(=O)N1CCCC1	-4%	14%	8	i	4	i
CC(C)C[C@@H](CO)N1CCN(Cc2cccnc2)CCC1=O	-3%	9%	36	i	7	i
N=c1c(C(=O)NCC2CCCO2)cc2c(=O)n3ccccc3nc2n1Cc1ccco1 (configuration not stated)	21µM*	?	0	i	8	i
CCN1CCN(c2ccc(S(=O)(=O)N3CCCCC3)cc2NC(=O)COc2ccc(F)cc2Cl)CC1	26%	8%	-80*	?	-1	i
O=C(Cn1cncn1)NCCC(c1ccccc1)c1ccccc1	-3%	1%	13	i	-1	i
CCOC(=O)c1nnc(-c2ccccc2)nc1Sc1ccccc1Cl	?	6.5µM*	-26	?	0	i
Cc1ccc(-c2nc3c4ccccc4ccn3c2Cc2ccsc2)cc1	.	.	.	i	.	i
COc1ccc2[nH]c(=O)c(CN(Cc3cccnc3)C(=S)NCC3CCCO3)cc2c1 (configuration not stated)	-4%	1%	14	i	4	i
COc1cc(OC)c2c(C)cc(=O)oc2c1C(CCN1CCN(c2ccccc2)CC1)c1ccc2c(c1)OCO2 (configuration not stated)	?	-11%	-103*	i	-92*	i
CSc1ccc(Cn2c(C)c(C(=O)NCc3cccc(Cl)c3)sc2=O)cc1	.	.	.	i	.	9.2µM*
COc1ccc(CN2CCN(c3ccccc3OC)CC2)cc1OC	-17%	2.1µM*	-27	i	30	?
O=C(CNS(=O)(=O)c1ccc(Br)s1)N1CCN(c2ccc(F)cc2)CC1	0%	11%	-32	23µM*!	45	18µM*!
C=Cc1ccc(Cn2c(=O)n(CCCOC)c(=O)c3sccc32)cc1	25%	1%	6	i	6	i
Cc1ccc(Cn2c(=O)n(C)c(=O)c3sccc32)cc1	4%	-7%	10	?	-3	?
CCc1ccccc1NC(=O)Cn1nc(C(F)(F)F)cc1C1CC1	0%	-14%	-78*	i	-5	i
CCOc1ccccc1N(CC(=O)NCCc1ccc(OC)c(OC)c1)S(=O)(=O)c1ccccc1	-5%	3%	-3	i	8	i
SMILES	SW480 rerep	MCF10A rerep	KCNH2 3.1 inh	KB-3-1 tox	KCNH2 WT inh	KB-V1 cytotox
Cc1nc(SCC(=O)Nc2ccc3c(c2)OCCO3)c2oc3ccccc3c2n1	-1%	103%	-49	i	5	16µM*
COc1ccc(-c2cc(C(F)(F)F)nc(SCC(=O)N3CCCCC3)n2)cc1OC	.	.	.	i	.	?
Cc1ccc(Cl)cc1NC(=O)c1cc(S(=O)(=O)N2CCCCCC2)cn1C	.	.	.	i	.	i
CCNc1nc(NC(C)(C)C)nc(N2CCCCC2)n1	15µM*	18µM*	12	?	1	i
Cc1c(/C=N/NC(=O)c2ccccc2O)c2ccccn2c1C(=O)c1ccc(F)cc1	20%	6.5µM*	9	?	0	?
O=C(CSc1nc(-c2ccccc2)cs1)N1CCN(C(=O)c2ccco2)CC1	7%	1%	-7	i	7	18µM*
O=c1cc(CN2CCN(Cc3ccccc3)CC2)c2ccc(O)cc2o1	-8%	-13%	-85*	i	?	i
CN(C)C(=O)CCc1ccc2c3c([nH]c2c1)[C@]1(CCC2CCCC2)[C@@H](C(=O)N2CCOCC2)C[C@H](CC(=O)NCCC2=CCCCC2)C(=O)N1CC3	17%	?	.	i	-1	i
COc1ccc(CNCCC(c2ccc(OC(C)C)cc2)c2ccccc2OC)cc1OC (configuration not stated)	?	23%	-82*	?	-45	?
COc1ccc(COC(=O)c2sc3nc4n(c(=O)c3c2C)CCC4)cc1	-1%	26%	10	i	-2	8.2µM*
COc1ccc(/C=N/n2c(SC)nnc2-c2ccccc2)c(OC)c1OC	5.8µM*	15µM*	-10	?	10	5.2µM*
COC(=O)C1=C(C)NC(C)=C([N+](=O)[O-])[C@H]1c1ccccc1C(F)(F)F	.	.	.	i	.	i
Cc1cccc(NC2=C(Cl)C(=O)OC2OC(C)C)c1 (configuration not stated)	-6%	-1%	15	i	-25	i
O=c1[nH]c(C(F)(F)C(F)(F)C(F)(F)F)no1	-11%	5%	4	i	0	i
N#Cc1c(N)[nH]c(=S)c(C#N)c1-c1ccccc1	?	?	-6	i	-6	i
Cn1c(CC(=O)c2ccc(Br)cc2)[n+](C)c2ccccc21	-5%	0%	8	i	5	i
Cc1cc(C)nc(Nc2ncc(O)n2-c2ccc(C)c(C)c2)n1	-1%	15%	-13	i	-5	12µM*
CCNC(=S)NNC(=O)c1ccccc1Cl	-38%	?	-5	i	2	i

High-throughput results: PubChem, National Center for Advancing Translational Sciences (NCATS)
